Test results as given in PubChem BioAssay (NCATS).
Records with an inconclusive call do not appear. Activity calls are given as the source filed them. Calls come from the whole dose curve; as a rule, active = well fitted curve in the direction sought with a large enough effect; inconclusive = small, poorly fitted or top-dose-only effect, or another doubt; inactive = no such curve, though single readings can be large; an effect the other way counts as inactive or inconclusive.

What was measured:
[1] = HPAF-II Cancer Cell Toxicity qHTS against the NCATS CANVASS Library (AID 1347346); note: nearly all actives have a fitted effect of over 55% in size; note: potency is the fitted concentration of half-maximal effect; for activity change, negative = cytotoxicity: series mostly up to about 38 µM; % is set by controls: 0 for no effect and ±100 for the full control effect
Method in brief: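 Cytotoxicity in HPAF-II pancreatic cancer cells: 72 h treatment across 11 concentrations, ATP-based CellTiter-Glo luminescence endpoint.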

[2] = OV-SAHO Cancer Cell Toxicity qHTS against the NCATS CANVASS Library (AID 1347348); note: series mostly up to about 38 µM; % is set by controls: 0 for no effect and ±100 for the full control effect; nearly all actives have a fitted effect of over 55% in size
Method in brief: (§1)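 ATP content after 72 h treatment, detected by CellTiter-Glo luminescence (15min room-temperature development), reflects cell viability. Wells contained 1000 cells and received compounds at 11 concentrations.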

[3] = Panc-1005 Cancer Cell Toxicity qHTS against the NCATS CANVASS Library (AID 1347349); note: nearly all actives have a fitted effect of over 60% in size; note: potency is the fitted concentration of half-maximal effect; for activity change, negative = cytotoxicity: series mostly up to about 38 µM; % is set by controls: 0 for no effect and ±100 for the full control effect
Method in brief: as §1

[4] = COV-362 Cancer Cell Toxicity qHTS against the NCATS CANVASS Library (AID 1347352); note: series mostly up to about 38 µM; % is set by controls: 0 for no effect and ±100 for the full control effect
Method in brief: (§2)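 qHTS cytotoxicity: compounds tested in 11 concentrations on 1000 seeded cells per well over 72 h; bortezomib served as control; signal from CellTiter-Glo luminescence.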

[5] = A2780 Cisplatin Sensitive Ovarian Cancer Cell Toxicity qHTS against the NCATS CANVASS Library (AID 1347353); note: nearly all actives have a fitted effect of over 60% in size; note: potency is the fitted concentration of half-maximal effect
Method in brief: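 Seventy-two-hour exposure of cisplatin-sensitive A2780 ovarian cells to an 11-concentration qHTS series; cytotoxicity is inferred from loss of ATPLite luminescence. Bortezomib titration served as positive control.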

[6] = UWB1.289-WTBRCA1 Cancer Cell Toxicity qHTS against the NCATS CANVASS Library (AID 1347354)
Method in brief: as §2

[7] = HEK-293 Cancer Cell Toxicity qHTS against the NCATS CANVASS Library (AID 1347355); note: nearly all actives have a fitted effect of over 65% in size; note: potency is the fitted concentration of half-maximal effect; for activity change, negative = cytotoxicity: series mostly up to about 46 µM; % is set by controls: 0 for no effect and ±100 for the full control effect
Method in brief: as §2

[8] = HPAF-II 24hr Apoptosis Induction qHTS against the NCATS CANVASS Library (AID 1347356); note: 0% is about no effect
Method in brief: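 Apoptosis induction in HPAF-II pancreatic cancer cells is measured as caspase-3/7 luminescence after a 24-hour exposure to compounds.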

[9] = KB-8-5-11 Cancer Cell Toxicity qHTS against the NCATS CANVASS Library (AID 1347364); note: nearly all actives have a fitted effect of over 75% in size
Method in brief: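 Natural products were titrated in 11 points onto KB-8-5-11 cells, 500 per well, and cytotoxicity was scored from CellTiter-Glo luminescence after 72 hr culture.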

[10] = qHTS for Hypoxia signaling pathway (HIF-1) antagonists against the NCATS CANVASS Library (AID 1347374); note: nearly all actives have a fitted effect of over 60% in size; note: potency is the fitted concentration of half-maximal effect
Method in brief: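 HRE-bla ME-180 cells (2,000/well, 0.5% dialyzed FBS) were pre-incubated 5 h, then given an 11-point compound series plus CoCl2 (60 uM solution as added) for 17 h at 37C. CCF4 β-lactamase read (ex 405, em 460/530 nm) after 2 h at RT.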

[11] = Cytotoxicity qHTS for assessment of Hepg2 cells membrane integrity screened against the NCATS CANVASS Library (AID 1347387)
Method in brief: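 Fluorescence proportional to lysed-cell number, from LDH leaking out of HepG2 cells exposed 5 hr at 37C to 0.59 nM - 46 uM compound (11-point qHTS), is measured after 10 min with CytoTox-ONE.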

[12] = qHTS for activators of Nrf2/ARE signaling pathway screened against the NCATS CANVASS Library (AID 1347391); note: nearly all actives have a fitted effect of over 60% in size; note: potency is the fitted concentration of half-maximal effect; for activation: 0% is about no effect
Method in brief: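 Cells carrying an ARE-driven beta-lactamase reporter (HepG2 background) are dosed for 16 h, then stained with CCF4. Cell viability in the same wells is measured by CellTiter-Glo luminescence.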

[13] = Vero-766 cells viability qHTS against the NCATS CANVASS Library: Counterscreen for Zika virus inhibition assay (AID 1347394); note: nearly all actives have a fitted effect of over 60% in size; note: potency is the fitted concentration of half-maximal effect
Method in brief: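 CellTiter-Glo luminescence, lower signal indicating cytotoxicity. Vero 766 cells without Zika virus, 1000 cells/well, plated overnight, then treated 72 h at 37C across an 11-point series.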

[14] = Viability qHTS for inhibitors of the SERCaMP assay screened against the NCATS CANVASS Library (AID 1347400); note: nearly all actives have a fitted effect of over 70% in size; note: potency is the fitted concentration of half-maximal effect
Method in brief: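 Cytotoxicity counter-screen: ATP content (CellTiter-Glo luminescence) of SH-SY5Y-GLuc SERCaMP MJH297 cells after 48 h at 37C with compounds in an 11-point qHTS series.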

[15] = SDT Cancer Cell Toxicity qHTS against the NCATS CANVASS Library (AID 1347365); note: nearly all actives have a fitted effect of over 60% in size; note: potency is the fitted concentration of half-maximal effect
Method in brief: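 Dispense 500 SDT cells per well; pin-transfer compounds; incubate 72 hr at 37C, 5% CO2, 95% RH; add CellTiterGlo and read luminescence.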

[16] = qHTS for ATAD5 Agonist screened against the NCATS CANVASS Library (AID 1347367); note: 0% is about no effect
Method in brief: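 Luminescence read-out: ATAD5-driven luciferase in stably transfected HEK 293T cells, which rises post-transcriptionally with DNA damage. Cells were exposed 16hr at 37C to test compound; a CellTiter-Fluor fluorescence read (1hr) measured viability first.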

[17] = qHTS for activators of dead-cell proteases activity screened against the NCATS CANVASS Library (AID 1347392);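 note: luminescence from protease leaking out of membrane-damaged cells cleaving impermeant substrate; 0% is about no effect; rising signal means more cytotoxicity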
Method in brief: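 Compounds are pin-transferred onto attached HepG2 cells, giving 11 final concentrations. After 5 h at 37C, AAF-aminoluciferin reagent is added and luminescence is recorded at room temperature.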

[18] = qHTS for inhibitors of ER calcium dysfunction: SERCaMP assay screened against the NCATS CANVASS Library (AID 1347393);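 note: series mostly up to about 77 µM; % is set by controls: 0 for no effect and ±100 for the full control effect; lower secreted reporter signal means inhibitor of ER calcium depletion; nearly all actives have a fitted effect of over 40% in size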
Method in brief: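 Thapsigargin-induced ER calcium depletion drives GLuc-SERCaMP secretion from SH-SY5Y cells; compounds given 16 h beforehand were scored by lowered coelenterazine luminescence after 4 h challenge.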

[19] = Redox Reaction Profiling qHTS: Assay Interference Panel against the NCATS CANVASS Library (AID 1347401); note: potency is the fitted concentration of half-maximal effect
Method in brief: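 Cell-free redox surrogate: 5 uM resazurin + 200 uM DTT, 50 mM HEPES pH 7.3/50 mM NaCl; cpds pinned, 11-pt qHTS; Ex525/Em598 read t0 and t=15 min, dark.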

[20] = qHTS for Hypoxia signaling pathway (HIF-1) agonists against the NCATS CANVASS Library (AID 1347375); note: 0% is about no effect
Method in brief: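 Inducers of HIF-1 signaling were detected in ME-180 cells bearing an HRE-driven beta-lactamase reporter after 17 h compound exposure. Activity came from CCF4-AM FRET emission ratio (460/530 nm) in qHTS format.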

CN1CC[C@@]2([C@@]34CCN(C)[C@@H]3Nc3ccccc34)c3ccccc3N[C@@H]12
inactive: Potency [1] | Potency [2] | Potency [3] | Potency [4] | Potency [5] | Potency [6] | Potency [7] | outcome [8] | Potency [9] | Potency [10] | outcome [11] | Potency [12] | Potency [13] | Potency [14]

CC(C)=CCC[C@]1(C)[C@H]2CC(=O)[C@@]3(CO3)[C@@H]1C2
inactive: Potency [1] | Potency [2] | Potency [3] | Potency [4] | Potency [5] | Potency [6] | Potency [7] | outcome [8] | Potency [9] | Potency [15] | Potency [16] | Potency [10] | outcome [11] | Potency [12] | Potency [17] | Potency [18] | Potency [13] | Potency [14] | Potency [19]

O=C(OC[C@H]1O[C@@H](OC(=O)c2cc(O)c(O)c(O)c2)[C@H](OC(=O)c2cc(O)c(O)c(O)c2)[C@@H](OC(=O)c2cc(O)c(O)c(O)c2)[C@@H]1OC(=O)c1cc(O)c(O)c(O)c1)c1cc(O)c(O)c(O)c1
active: Potency [3] 8.41 µM | Potency [5] 8.33 µM | Potency [15] 23.5 µM | Potency [14] 34 µM | Potency [19] 24.1 µM
inactive: outcome [8] | Potency [16] | Potency [17]

C/C=C(/C)c1cc(O)c(C)c2c1Oc1cc(O)cc(C)c1C(=O)O2
inactive: Potency [2] | Potency [3] | Potency [4] | Potency [5] | Potency [6] | Potency [7] | outcome [8] | Potency [15] | Potency [16] | outcome [20] | outcome [11] | Potency [14] | Potency [19]

CC[C@H](O)CCCCC[C@@H]1NC(=O)[C@H]2CCCCN2C(=O)[C@H]([C@H](C)CC)NC(=O)[C@H](Cc2cn(OC)c3ccccc23)NC1=O
inactive: Potency [6] | Potency [9] | Potency [16] | Potency [10] | outcome [20] | outcome [11] | Potency [12] | Potency [17] | Potency [18] | Potency [14] | Potency [19]
active: Potency [1] 3.75 µM | Potency [3] 18.8 µM | Potency [5] 23.5 µM | Potency [13] 6.6 µM

CO[C@H]1/C=C/CCCCC(=O)O[C@@H](/C(C)=C/[C@H](C)C(=O)C[C@H](O)CC2CC(=O)NC(=O)C2)[C@@H](C)C1
active: Potency [5] 4.69 µM | Potency [7] 14.8 µM | Potency [15] 4.69 µM | Potency [10] 7.47 µM | Potency [12] 16.6 µM
inactive: Potency [9] | Potency [16] | outcome [20] | outcome [11] | Potency [17] | Potency [18] | Potency [13]

COc1cc(C2OCC3C(c4ccc(O)c(OC)c4)OCC23)ccc1O (centres undefined)
active: Potency [12] 0.305 µM
inactive: activity change, negative = cytotoxicity [2] -15.1% [at 7.64 µM] | activity change, negative = cytotoxicity [3] -5.51% [at 7.64 µM] | activity change, negative = cytotoxicity [4] -3.45% [at 7.64 µM] | outcome [5] inactive [at 9.19 µM] | outcome [6] inactive [at 7.64 µM] | outcome [9] inactive [at 9.19 µM] | activity change, negative = cytotoxicity [15] 2.04% [at 9.19 µM] | cytotoxicity (LDH release) [11] 0.144 [at 9.19 µM] | activation (cytotoxicity) [17] 4.3% [at 9.19 µM] | activity change, negative = inhibition [18] 43.6% [at 15.3 µM] | activity change, negative = cytotoxic [13] -3.52% [at 9.19 µM] | activity change, negative = cytotoxicity [14] -10.2% [at 18.4 µM]
